# Glioma ERSR ind: ER stress response induction in glioma. actives 0.02% (n = 420,000). Potency, µM, without a hit: top-dose activation, most hits filed as activators. U87-MG GRP78 promoter luciferase reporter, 16 h. AID 602332; further: series mostly up to about 76 µM; % of control where 0% means no effect; nearly all actives have a fitted effect of over 35% in size
#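 Stably transfected U87-MG glioma cells carrying a GRP78-based luciferase sensor; 16 h compound incubation. Luminescence end-point read 10 min after Bright-Glo addition at room temperature.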
# Sfp PPTase inh: inhibitors of Bacillus subtilis Sfp phosphopantetheinyl transferase; AID 1490; actives 3.5% (n = 310,000); Potency, µM, for inactives: largest response in the series, negative = inhibition, usual class: inhibitors; Biochemical Sfp PPTase activity, qHTS;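 further: the enzyme is Sfp with the accession as filed and its product quenches rhodamine fluorescence; 0% = enzyme reaction without inhibitor and -100% = no enzyme wells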
#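 Sfp 15 nM + cpd, 15 min RT; start w/ rhodamine-CoA 5 uM, BHQ-2-YbbR 12.5 uM (final); 50 mM Hepes pH 7.6, 10 mM MgCl2, 0.01% NP-40, 0.01% BSA; read 525/598 nm at 0 and 30 min.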
# G9a block: inhibitors of human histone lysine methyltransferase G9a. AID 504332. Q96KQ7. actives 8.8% (n = 350,000). Potency, µM (highest dose often 102 µM), for the others: top-dose activity, negative = inhibition, most hits filed as inhibitors. G9a H3K9 monomethylation, AlphaScreen, 2 h; further: on the % scale 0 is the no-effect control and ±100 the full control effect; nearly all actives have a fitted effect of over 75% in size
# Target sequence (Q96KQ7 913-1193 limits assumed): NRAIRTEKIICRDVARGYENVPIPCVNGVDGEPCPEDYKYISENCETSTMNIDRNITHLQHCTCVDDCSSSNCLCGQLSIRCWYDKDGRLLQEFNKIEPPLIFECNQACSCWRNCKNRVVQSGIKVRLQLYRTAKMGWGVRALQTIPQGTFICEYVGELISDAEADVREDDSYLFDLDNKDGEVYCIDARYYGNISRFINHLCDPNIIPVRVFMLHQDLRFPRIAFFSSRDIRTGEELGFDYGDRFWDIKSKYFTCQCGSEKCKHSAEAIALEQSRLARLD
#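 Methyltransferase reactions run at room temperature for 2 h (20 nM enzyme, 500 nM biotin-H3K9 peptide, 20 uM SAM) after a 15 min compound preincubation; product detected by AlphaScreen beads and anti-H3K9me1 antibody.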
# ALOX12 inh: ALOX12 (human) lipoxygenase inhibition; purified 12hLO, xylenol orange hydroperoxide absorbance; Potency, µM (titrated, usually from 108 µM), without a hit: top-dose activity change, negative = inhibition, most hits filed as inhibitors; actives 1.1% (n = 580,000); further: on the % scale 0 is the no-effect control and ±100 the full control effect
#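 Purified human 12hLO at 150 nM in 25 mM Hepes, 0.01% Triton X-100, pH 7.0, preincubated 15 min at room temperature with compound. Reaction started with 40 uM arachidonic acid, 30 min at room temperature. Hydroperoxide measured by Fe-xylenol orange, 573/405 nm absorbance ratio.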
# VDR inhibitor: inhibitors of human vitamin D receptor. P11473. VDR-SRC2-3 peptide fluorescence polarization, 2 h. Potency, µM, for inactives: max response, negative = inhibition, hits mostly inhibitors. actives 0.93% (n = 400,000). AID 504847; further: on the % scale 0 is the no-effect control and ±100 the full control effect
# Target sequence (P11473 whole entry, looked up): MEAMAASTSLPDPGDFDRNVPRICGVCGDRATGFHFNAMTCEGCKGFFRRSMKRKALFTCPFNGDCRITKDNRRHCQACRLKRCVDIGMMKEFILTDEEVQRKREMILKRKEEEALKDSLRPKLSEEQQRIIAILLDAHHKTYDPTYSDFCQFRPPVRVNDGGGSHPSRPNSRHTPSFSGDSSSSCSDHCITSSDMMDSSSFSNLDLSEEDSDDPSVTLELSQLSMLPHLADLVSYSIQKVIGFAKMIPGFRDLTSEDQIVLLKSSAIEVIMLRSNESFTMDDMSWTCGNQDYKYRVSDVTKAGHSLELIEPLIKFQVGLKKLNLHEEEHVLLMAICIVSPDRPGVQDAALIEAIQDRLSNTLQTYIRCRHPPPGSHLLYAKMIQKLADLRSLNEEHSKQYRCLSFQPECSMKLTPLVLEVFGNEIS
#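 The screen uses fluorescence polarization to detect compounds that interfere with recruitment of the SRC2-3 coactivator peptide to VDR; plates are read after 2 h at room temperature.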
# Starred values were filed as active, the others as inactive; ? = inconclusive; . = no result shown; ! = a repeat was not active; [ ] = another dose, or the depositor's remark. This excerpt belongs to a sample that is enriched for hits. The call rests on the fitted dose curve; in most records, active means well fitted curve in the direction sought with a large enough effect; inconclusive means small, poorly fitted or top-dose-only effect, or another doubt; inactive means no such curve, though single readings can be large; an effect the other way counts as inactive or inconclusive. Potency means the concentration at half of the fitted maximal effect.
SMILES,Glioma ERSR ind,Sfp PPTase inh,G9a block,ALOX12 inh,VDR inhibitor
Cc1cc(Cl)cc(Cl)c1OCCCCN(C)C,0%,-7%,8.9µM*,-21%,3%
Cc1ccc(-c2nnc3ccc(SCC(=O)NCc4ccco4)nn23)cc1,-5%,-13%,14%[59 µM],-20%,-9%
O=C(COc1ccccc1)Nc1cc(Cl)ccc1Cl,5%,17%,.,13%,1%
O=C(O)c1ccc2nc(-c3ccco3)c(-c3ccco3)nc2c1,-1%,7.9µM*,-123%[12.7 µM],?,?
CCC1C/C(=C/c2ccco2)C(=O)/C(=C/c2ccco2)C1 (stereo not given),.,32µM*,32µM*,.,.
CC1=CC(C)(C)Nc2ccc(Cc3ccc4c(c3)C(C)=CC(C)(C)N4)cc21,-3%,-3%,10µM*,?,-20%
CCOC(=O)C1=C(O)/C(=C/c2ccc(-c3ccccc3C(=O)O)o2)SC1=Nc1ccc(C)cc1,-3%,5%,12%,?,79µM*
COC(=O)Nc1[nH]ncc1[N+](=O)[O-],-2%,11%,-2%,35µM*,9%
O=C(CN1CCc2ccccc2C1)N1N=C(c2cccs2)CC1c1cccs1 (stereo not given),.,.,.,-11%,.
NCCCC[C@@H]1NC(=O)c2cc([N+](=O)[O-])cc(F)c2NCCCC[C@@H](C(N)=O)NC(=O)CNC1=O,-4%,4%,-22%,-3%,-16%
CC(C)NS(=O)(=O)c1cccc(C(=O)Nc2ccc(N3CCCCC3)c3ccncc23)c1,.,.,.,62%,.
O=C(CN1C(=O)/C(=C2/SC(=S)N(CCS(=O)(=O)O)C2=O)c2ccccc21)Nc1cccc(C(F)(F)F)c1,-3%,.,.,?,?
Nc1cccc(-n2nncc2-c2ccc(Cl)cc2)c1,.,7%,?,.,.
COc1ccc2nc(SCC(=O)Nc3cc(OC)c(OC)cc3C(=O)O)c(C)cc2c1,2%,79µM*,56µM*,-3%,-11%
COc1ccc(NC(=O)c2ccccc2)c2cccnc12,.,.,.,78%,.
CC1(C)CC(=O)C(C(c2ccc(F)cc2)C2C(=O)CC(C)(C)CC2=O)C(=O)C1,-4%,-33%,?,-2%,-7%
O=C(O)/C(=C\C(=O)c1ccccc1)Nc1ccccc1,.,-27%,20µM*,.,.
CN(C)S(=O)(=O)c1ccc2nc(NC(=O)c3ccc(C#N)cc3)sc2c1,.,.,.,-10%,.
COCCNC(=O)CCc1ccc(S(=O)(=O)Nc2ccc(C)cc2)cc1,-1%,79µM*,-50%[2.33 µM],-29%,-13%
COc1nccnc1NS(=O)(=O)c1ccc(NC(=S)NC(=O)c2cccnc2)cc1,-1%,?,50µM*,-24%,-12%
NCCCCCc1nnc(SCC(=O)c2ccc(Cl)cc2)o1,-3%,50µM*,50µM*,0%,-27%
CCOc1ncccc1C(=O)OCC(=O)c1ccc[nH]1,-4%,11%,14%,17%,14%
Cc1ccccc1-c1noc(-c2ccccc2OCC(=O)Nc2ccccc2[N+](=O)[O-])n1,-2%,.,14µM*,0%,11%
CN(C)/C=C/C=C1C(=O)CC(C)(C)CC1=O,.,.,.,9%,.
COc1ccc(-c2cc(C(=O)N3CCCCCC3)c3ccccc3n2)c(OC)c1,-6%,40µM*,40µM*,?,-11%
SMILES,Glioma ERSR ind,Sfp PPTase inh,G9a block,ALOX12 inh,VDR inhibitor
COc1cccc2sc(N(CCN(C)C)C(=O)c3ccc4c(c3)CCCC4)nc12,-5%,-13%,?,?,-3%
Cc1ccc(/C=N\NC(=O)c2csnn2)cc1,-12%,10µM*,.,0%,-8%
Cn1c2ccccc2c2nnc(SCC(=O)Nc3cccc(O)c3)nc21,5%,-9%,71µM*,?,-4%
Cc1c(Cl)cccc1NC(=O)CCN1CCOCC1,-3%,0%,40µM*,11%,-13%
Cc1ccc2oc(-c3cc(NC(=O)CC(C)C)ccc3O)nc2c1,.,.,.,34%,.
CCN(CC)c1ccc(NC(=S)NC(=O)c2ccco2)cc1,0%,35µM*,28µM*,?,79µM*
O=C(OCc1nc2ccccc2o1)c1ccc(CO)cc1,.,.,.,24%,.
Cc1ccc(C(=O)Nc2nc3ccccc3n2CCN2CCCC2)cc1,-1%,2%,-3%,25%,4%
Cc1cc(C)nc(/N=c2/ssnc2Cl)c1,-5%,20µM*,6.3µM*,8.9µM*,28µM*
CCOC(=O)C(NC(=O)c1ccccc1Cl)(Nc1sc2c(c1C(N)=O)CCC2)C(F)(F)F (stereo not given),-8%,?,28µM*,?,-6%
Cc1cccc(NC(=O)C2CCN(C(=O)c3ccc(F)cc3)CC2)n1,-1%,.,-3%,-14%,1%
CC1CCC(NC(=O)COC(=O)C2=NN(c3ccccc3)C(=O)CC2)CC1 (stereo not given),-5%,.,?,-7%,22%
Cc1cccc(C(=O)Nc2c(C)ccc3nsnc23)c1,.,.,.,7%,.
Cc1c(Cl)cccc1NC(=O)CNC(=O)CCCc1nc2ccccc2c(=O)[nH]1,-4%,.,45µM*,?,0%
CCCN(CCC)c1nc2ccccc2nc1C(C#N)C(=O)OCCOC (stereo not given),-6%,-15%,-24%[59 µM],?,-13%
Cc1c(Cl)c([N+](=O)[O-])nn1CC(=O)N1CCc2ccccc2C1,-1%,-7%,26%[0.0925 µM],0%,-2%
Cc1ccc(CN2CCN(/N=C/c3ccccc3)CC2)cc1,1%,4%,?,0%,0%
COc1cncc(Nc2cnc3ccc(-c4ccc(OC)c(OC)c4)nn23)c1,.,.,.,78%[176 µM],.
CCCNc1nc2ccccc2nc1C(=O)Nc1ccc(C)cc1,.,.,.,-30%,.
CNCCNS(=O)(=O)c1cccc2cnccc12,-9%,0%,30µM*,11%,3%
O=c1c2c(nc3cc(-c4ccccc4Cl)[nH]n13)CCS2,1%,22µM*,.,40µM*,11%
COc1ccc(Br)cc1COC(=O)c1ccc(OC)c(OC)c1OC,.,.,.,12%,.
Cc1cccc(N=Nc2c(C)nn(-c3ccccc3)c2N)c1C,4%,-7%,10µM*,-19%,2%
COc1cc2ccc(=O)oc2c(O)c1OCC=C(C)C,3%,-2%,11µM*,?,-7%
O=C1NC(=Nc2ccc(O)cc2)S/C1=C/c1ccco1,0%,-1%,?,?,5%
CCN(CC)c1ccc(NS(=O)(=O)c2ccc(-c3coc(C)n3)cc2)c(C)c1,-4%,.,11µM*,?,-5%
O=C(N/N=C/c1c2ccccc2cc2ccccc12)c1cccs1,.,.,.,13%,.
Cc1cc(C(c2ccc(Cl)cc2Cl)N2CCOCC2)c(NC(=O)c2ccco2)s1 (stereo not given),.,.,.,-28%,.
CN[C@H](CC(=O)O)C(=O)O,-1%,100µM*,22µM*!,?,-1%
